KAT2A inh: qHTS Assay for Inhibitors of GCN5L2; Histone acetyltransferase KAT2A (Homo sapiens), Q92830; GCN5L2 HAT assay, ThioGlo1 CoA-SH fluorescence; Potency, µM (titrated, usually from 58.9 µM), actives largely listed as inhibitors; 390,000 compounds, 0.21% hits; AID 504327, 2011
Target sequence (Q92830 whole entry, looked up): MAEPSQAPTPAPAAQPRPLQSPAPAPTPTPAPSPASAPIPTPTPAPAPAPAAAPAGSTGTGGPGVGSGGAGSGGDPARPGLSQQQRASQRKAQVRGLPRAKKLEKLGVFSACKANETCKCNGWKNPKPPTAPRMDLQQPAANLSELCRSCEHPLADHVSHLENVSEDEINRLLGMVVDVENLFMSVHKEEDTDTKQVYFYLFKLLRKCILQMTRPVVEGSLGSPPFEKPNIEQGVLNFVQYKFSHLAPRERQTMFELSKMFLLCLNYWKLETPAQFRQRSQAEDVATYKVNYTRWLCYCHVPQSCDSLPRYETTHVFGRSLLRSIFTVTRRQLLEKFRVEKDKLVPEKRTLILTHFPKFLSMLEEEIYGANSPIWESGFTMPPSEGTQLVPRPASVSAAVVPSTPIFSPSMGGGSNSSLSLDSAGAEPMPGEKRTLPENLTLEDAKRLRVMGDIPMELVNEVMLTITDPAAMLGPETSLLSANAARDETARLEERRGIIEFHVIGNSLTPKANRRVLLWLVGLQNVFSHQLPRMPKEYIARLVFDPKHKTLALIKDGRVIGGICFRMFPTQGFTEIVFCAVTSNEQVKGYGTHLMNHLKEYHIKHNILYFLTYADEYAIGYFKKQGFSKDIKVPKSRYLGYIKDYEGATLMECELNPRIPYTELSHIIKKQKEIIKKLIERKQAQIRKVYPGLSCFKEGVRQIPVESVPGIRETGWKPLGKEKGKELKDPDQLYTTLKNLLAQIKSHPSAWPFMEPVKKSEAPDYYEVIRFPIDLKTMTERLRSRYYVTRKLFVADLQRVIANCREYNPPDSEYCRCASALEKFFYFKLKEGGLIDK
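Fluorescence readout, Ex340nm/Em540nm: ThioGlo1 (50uM final) reacts with free CoA thiol released as 20nM GCN5L2 acetylates H3(1-25) peptide (75uM) using acetyl-CoA (70uM). Compound and enzyme sat 15 min beforehand; 20 min room-temperature reaction.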
Sfp inh: qHTS Assay for Inhibitors of Bacillus subtilis Sfp phosphopantetheinyl transferase (PPTase). 4'-phosphopantetheinyl transferase ffp (Bacillus subtilis), Q9F4F7. Biochemical Sfp PPTase activity, qHTS. Potency, µM, usual class: inhibitors. 310,000 compounds, 3.5% hits. AID 1490, 2009;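 also: the enzyme is Sfp with the accession as filed and its product quenches rhodamine fluorescence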
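Fluorescence-quenching assay with 15 nM Sfp, 5 uM rhodamine-CoA and 12.5 uM BHQ-2-labelled ybbR peptide in pH 7.6 Hepes/MgCl2 buffer. Enzyme was pre-incubated with compound for 15 min at room temperature. Rate was taken from the 30-min fluorescence change (525/598 nm).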
IMPase Li inh: qHTS Assay for Identifying the Cell-Membrane Permeable IMPase Inhibitors: Potentiation with Lithium | 210,000 compounds, 0.35% hits | CHO-M1 cells, IP1 TR-FRET (IP-One), carbachol + lithium | Potency, µM (doses to about 59.4 µM), hits mostly inhibitors;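 also: IP1 builds up when IMPase is blocked and the TR-FRET signal falls; nearly all actives have a fitted effect of over 50% in size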
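Readout is a homogeneous TR-FRET IP1 immunoassay (Ex 320, Em 665 and 620), where raised cytosolic IP1 lowers signal. Cells were CHO-M1 treated 30 min at 37C with test compounds plus a little lithium; AC50 values came from Hill-equation fitting.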
Epigenetic reg: Quantitative High-Throughput Screen for Regulators of Epigenetic Control; murine LDR cells, GFP reporter derepression, 30 h; Potency, µM (doses to about 53.9 µM), usual class: activators; 280,000 compounds, 0.2% hits; also: nearly all actives have a fitted effect of over 60% in size
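Derepression of a silenced CMV-GFP reporter in murine LDR cells is scored by enumerating GFP-positive cells with a laser-scanning microplate cytometer after 30 hours of treatment at 37 C.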
KDM4E inh: qHTS Assay for Inhibitors of Human Jumonji Domain Containing 2E (JMJD2E). Lysine-specific demethylase 4E (Homo sapiens), B2RXH2. JMJD2E catalytic domain, FDH-coupled NADH fluorescence (FDH is formaldehyde dehydrogenase). Potency, µM (doses to about 57.1 µM), actives largely listed as inhibitors. 230,000 compounds, 1.6% hits; active = well fitted inhibition curve with a large enough effect, not every such curve was filed as active; inconclusive = small, poorly fitted or top-dose-only effect, or another doubt; inactive = no such curve, though single readings can be large or run the other way; also: nearly all actives have a fitted effect of over 50% in size
NPSR antagonist: qHTS Assay for Antagonists of the Neuropeptide S Receptor: cAMP Signal Transduction; Q6W5P4; AID 1461, 2008; 220,000 compounds, 1% hits; CHO-NPSR cells, cAMP TR-FRET, antagonist mode; Potency, µM (titrated, usually from 38.3 µM), most hits filed as inhibitors; also: nearly all actives have a fitted effect of over 50% in size
A number is an active result; . = inactive; ? = inconclusive; / = not tested or not shown; ! = not confirmed by another sample; [ ] = dose if it differs, or a comment. Most compounds without a hit are left out; they make up all but 3.6% or so of the library. Unless noted, calls follow the shape of the dose curve; as a rule, active = well fitted curve in the direction sought with a large enough effect; inconclusive = small, poorly fitted or top-dose-only effect, or another doubt; inactive = no such curve, though single readings can be large; an effect the other way counts as inactive or inconclusive.

SMILES	KAT2A inh	Sfp inh	IMPase Li inh	Epigenetic reg	KDM4E inh	NPSR antagonist
COc1ccc2[nH]c(=O)c(CN(CCc3ccccc3)Cc3nnnn3CC3CCCO3)cc2c1 (stereo unspecified)	.	50µM	.	.	?	.
CC(C)(O)C(=O)NNC(=S)Nc1cccc(C(F)(F)F)c1	.	.	.	.	.	.
O=C(NCc1ccccc1Cl)c1ccc(Nc2nc3ccccc3n3nnnc23)cc1	.	/	/	10µM	/	/
COCCNc1ncncc1-c1ccccc1OC	.	.	.	/	/	/
COc1cccc(/C=C2\CC(C)Cc3c2nc2ccccc2c3C(=O)O)c1OC (stereo unspecified)	.	31.6µM	/	/	/	/
COc1nc(C)nc2c1sc(=S)n2C	.	.	22.4µM	.	.	.
Cc1cccc(NNC(N)=S)c1	.	14µM	.	.	.	.
C[C@@H]1CC[C@@]2(OC1)OC1CC3C4CC=C5CC(O)CCC5(C)C4CCC3(C)C1[C@@H]2C (stereo partly specified)	/	.	.	.	.	/
C=C(C)C(=O)Nc1cccc(C2=NOC3(C2)C[C@@H](C(N)=O)N(C(=O)/C=C/C=C/C)C3)c1 (stereo partly specified)	.	32µM	/	.	.	.
Cc1ccc(C2=NN(CCC(=O)NCCc3cccc(C)c3)C(=O)CC2)cc1	?	/	/	.	/	/
O=C1CCCC(O)=C1N=Nc1ccc(C(=O)O)cc1	.	.	/	.	?	.
Cc1ccc(C(=O)O)cc1NC(=S)NC(=O)Cc1ccccc1	.	.	.	.	.	.
COc1ccc(C2CC(c3ccccc3)Oc3cc(OC)c(OC)c(OC)c32)cc1 (stereo unspecified)	/	.	/	/	/	/
CC(=O)N(C1=C(Cl)C(=O)c2ccccc2C1=O)C1CCCCC1	32µM	0.79µM	/	.	?	6.3µM
CCCCC[C@H](O)/C=C/[C@H]1OC(O)C[C@H](O)[C@@H]1C/C=C\CC(=O)O (stereo partly specified)	/	.	.	.	.	/
CC(=O)c1ccc(N2CCN(C(=O)Nc3cn(CC(C)C)c(=O)c4ccccc34)CC2)cc1	.	/	/	.	/	/
COc1cccc(/C=N/n2c(N)c(S(=O)(=O)c3cccs3)c3nc4ccccc4nc32)c1	.	.	.	.	?	.
CCOc1ccc2cc(S(=O)(=O)n3ccnc3C)ccc2c1	.	40µM	.	.	?	.
O=C1c2ccccc2CCC1CNCCc1ccc(O)cc1 (stereo unspecified)	.	56.2µM	.	.	/	/
C=CCNC(=S)NC(=O)c1csc([N+](=O)[O-])c1	.	56.2µM	/	.	.	?
COc1ccc(CNC(=O)c2sc(=S)n(-c3ccc(OC)cc3)c2N)cc1	.	20µM	.	.	.	.
Cc1ccc([N+](=O)[O-])c(C)[n+]1C	.	.	.	.	17.8µM	.
Cc1c(NC(=S)N/N=C/c2ccc([N+](=O)[O-])cc2O)c(=O)n(-c2ccccc2)n1C	.	.	/	.	10µM	.
CCOc1ccc2[nH]c(=O)c(CN(Cc3nnnn3Cc3ccco3)C3CCCCC3)cc2c1	?	3.98µM	.	.	?	.
Cc1[nH]c(=O)c(C#N)c(C)c1Cl	.	.	/	.	?	.
SMILES	KAT2A inh	Sfp inh	IMPase Li inh	Epigenetic reg	KDM4E inh	NPSR antagonist
O=C(Nc1cc(S(=O)(=O)Nc2ccc(Cl)cc2)ccc1O)c1ccc(S(=O)(=O)N2CCCCCC2)cc1	.	3.2µM	.	.	.	.
CC(=O)OC[C@@H]1O[C@H](CCON=C(C)C)C=C[C@@H]1OC(C)=O	/	.	/	.[10.1 µM]	/	/
O=C(O)CCC(=O)NNc1ncnc2ccccc12	.	56.2µM	.	.	?	.
Cc1cccc(CN2CCN(c3ccccn3)CC2)c1	/	/	/	.	/	/
CCCN1C=CC(=C/C=C(\C#N)C(=O)OCC)C=C1	.	.	.	?	.	?
S=c1[nH]nc(-c2ccccn2)n1/N=C/c1c(Cl)cccc1Cl	.	?	/	.	.	.
O=C(CSc1nncc2ccccc12)Nc1ccc(C(=O)O)cc1	.	50.1µM	/	/	/	/
N#CC1=C(N)SC(N)=C(C#N)C1c1cccc(O)c1	.	79.4µM	?	.	?	.
COc1ccc2cc(C3CC(c4ccco4)=NN3C(=O)CCC(=O)O)c(Cl)nc2c1 (stereo unspecified)	.	50µM	.	.	?	.
CCC12CN3CC(CC)(CN(C1)C3c1c[nH]c3ccccc13)C2=O (stereo unspecified)	.	/	/	.	/	/
O=C1C[C@H](c2ccc(-c3ccccc3)cc2)N1S(=O)(=O)c1ccccc1[N+](=O)[O-]	/	.	/	/	/	/
O=C(CNC(=O)c1ccc([N+](=O)[O-])cc1)c1ccccc1	.	.	.	.	.	.
NS(=O)(=O)c1cccc(NC(=S)NC(=O)c2cccc([N+](=O)[O-])c2)c1	.	50µM	.	.	.	.
Cc1c(N=NC2=C(O)CCCC2=O)c(=O)n(-c2ccccc2)n1C	.	14µM	.	.	.	.
Cc1cc(OCc2nc3ccccc3s2)ccc1N	.	20µM	/	.	.	.
S=c1[nH]nc(-c2cccnc2)o1	.	56µM	.	.	.	.
Cc1snc(SCc2ccc(F)cc2)c1C#N	.	.	/	/	/	/
O=C1C2C3C=CC(C3)C2C(=O)N1CNc1ccc(O)cc1 (stereo unspecified)	.	56µM	.	.	?	.
COc1cccc(C(c2sc3nc(C)nn3c2O)N2CCc3ccccc3C2)c1 (stereo unspecified)	.	32µM	.	.	.	.
Cc1ccc(-c2nc(NC(=O)CSc3nnc(C)s3)ns2)cc1	.	.	14.1µM	.	.	.
CCOC(=O)/C(=C\c1ccccc1)NC(=O)c1ccccc1	.	.	/	.	.	?
COC(=O)c1cc(NC(=O)CN(c2ccccc2)S(=O)(=O)N(C)C)ccc1Cl	.	/	/	.	/	/
C/C=C\C=C/C(=O)Nc1cccc(C2=NOC3(C2)C[C@H](C(N)=O)N(C(=O)CC)C3)c1 (stereo partly specified)	.	13µM	/	.	.	.
COc1cc(C(=S)N2CCC(C(N)=O)CC2)ccc1O	.	20µM	.	.	.	.
O=c1c2ccccc2nc(N/N=C/c2ccc(O)cc2)n1O	.	35µM	.	.	?	.
SMILES	KAT2A inh	Sfp inh	IMPase Li inh	Epigenetic reg	KDM4E inh	NPSR antagonist
Clc1ccc2c(NCCNc3ccnc4cc(Cl)ccc34)ccnc2c1	/	/	.	/	/	/
S=C1SCN(Cc2ccco2)CN1Cc1ccco1	.	?	/	?	.	?
O=c1c(-c2ccc(O)cc2)coc2cc(O[C@@H]3O[C@H](CO)[C@@H](O)[C@H](O)[C@H]3O)cc(O)c12	.	.	/	/	/	/
O=C(N/C(=C/c1ccco1)C(=O)N1CCCC1)c1cccs1	.	31.6µM	.	.	.	.
O=C(c1ccco1)N1CCN(C(=O)N2CCCCC2)CC1	.	.	.	.	.	.
CO[C@@H]1COC(=O)[C@H]2CCCN2C(=O)C/C=C\[C@@H](C)[C@H](OC)COC(=O)[C@H]2CCCN2C(=O)C/C=C\[C@H]1C	/	.	/	.[10.1 µM]	/	/
Cc1c(C(=O)N(C)c2cccc(C(F)(F)F)c2)sc2nc3n(c(=O)c12)CCCCC3	?	/	/	.	/	/
COc1ccc2nc(N3C(=O)C(O)=C(C(=O)c4ccco4)C3c3ccc(C)o3)sc2c1 (stereo unspecified)	.	/	/	/	/	/

Assay outcomes deposited in PubChem BioAssay by National Center for Advancing Translational Sciences (NCATS).
